Results published in PubChem BioAssay.
Active and inactive are the calls of the source.

How the values were obtained:
[1] = test system: Plasmodium falciparum Sir2 (PF13_0152, Sir2A); test: pfSir2 binders on small-molecule microarrays, primary screen, biochemical, small-molecule microarray, 635 nm fluorescence (AID 1098); conditions: small-molecule microarray binding, fluorescence 635 nm; higher = more signal;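 note: score merges spot fluorescence intensity with its signal-to-noise ratio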
[2] = small-molecule microarray binders of probe aDKK1, primary screen, biochemical, biotinylated probe, 635/667 nm fluorescence (AID 1099); conditions: higher = more signal;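 note: score merges 667nm spot fluorescence with signal to noise across triplicate slides; reference of the scale not given here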
[3] = small-molecule microarray binders of probe aCHRDL2, primary screen, biochemical, biotinylated probe, 635/667 nm fluorescence (AID 1100); conditions: higher = more signal
[4] = splicing luciferase reporter signal modulators, primary screen, spliceosome inhibition project, cell-based, HEK293, splice +/- reporter (AID 1101); conditions: luminescence, 24 h, higher = more signal, called active from +8 up or from −8 down;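 note: HEK293 cells carrying a splicing-competent luciferase reporter gene; test concentration not given here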
[5] = target: Fibroblast growth factor 10 (Homo sapiens) (UniProt O15520); test: FGF10 binders on small-molecule microarrays, primary screen, biochemical, small-molecule microarray, 635 nm fluorescence (AID 1102); conditions: FGF10 binding, fluorescence 635 nm, higher = more signal
Sequence of Fibroblast growth factor 10 (Homo sapiens) (O15520 whole entry, looked up): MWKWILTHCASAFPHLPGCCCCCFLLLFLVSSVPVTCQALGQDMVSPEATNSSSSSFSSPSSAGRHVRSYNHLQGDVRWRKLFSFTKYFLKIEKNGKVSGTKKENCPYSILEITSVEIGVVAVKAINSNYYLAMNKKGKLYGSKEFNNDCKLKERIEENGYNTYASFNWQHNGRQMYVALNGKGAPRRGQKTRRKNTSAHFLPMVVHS

[6] = test system: glycogen synthase kinase-3 (GSK3A per assay name; protocol says GSK3B); test: GSK3 binders on small-molecule microarrays, primary screen, biochemical, small-molecule microarray, 635 nm fluorescence, GSK3A (AID 1103); conditions: small-molecule microarray binding, fluorescence 635 nm; higher = more signal; note: the record names both GSK3A and GSK3B
[7] = target: Epidermal growth factor receptor (Homo sapiens) (UniProt P00533); test: EGFR binders on small-molecule microarrays, primary screen, biochemical, small-molecule microarray, 635 nm fluorescence (AID 1104); conditions: EGFR binding, higher = more signal;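 note: score merges 667 nm emission intensity with spot signal to noise over triplicate slides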
Sequence of Epidermal growth factor receptor (Homo sapiens) (P00533 whole entry, looked up): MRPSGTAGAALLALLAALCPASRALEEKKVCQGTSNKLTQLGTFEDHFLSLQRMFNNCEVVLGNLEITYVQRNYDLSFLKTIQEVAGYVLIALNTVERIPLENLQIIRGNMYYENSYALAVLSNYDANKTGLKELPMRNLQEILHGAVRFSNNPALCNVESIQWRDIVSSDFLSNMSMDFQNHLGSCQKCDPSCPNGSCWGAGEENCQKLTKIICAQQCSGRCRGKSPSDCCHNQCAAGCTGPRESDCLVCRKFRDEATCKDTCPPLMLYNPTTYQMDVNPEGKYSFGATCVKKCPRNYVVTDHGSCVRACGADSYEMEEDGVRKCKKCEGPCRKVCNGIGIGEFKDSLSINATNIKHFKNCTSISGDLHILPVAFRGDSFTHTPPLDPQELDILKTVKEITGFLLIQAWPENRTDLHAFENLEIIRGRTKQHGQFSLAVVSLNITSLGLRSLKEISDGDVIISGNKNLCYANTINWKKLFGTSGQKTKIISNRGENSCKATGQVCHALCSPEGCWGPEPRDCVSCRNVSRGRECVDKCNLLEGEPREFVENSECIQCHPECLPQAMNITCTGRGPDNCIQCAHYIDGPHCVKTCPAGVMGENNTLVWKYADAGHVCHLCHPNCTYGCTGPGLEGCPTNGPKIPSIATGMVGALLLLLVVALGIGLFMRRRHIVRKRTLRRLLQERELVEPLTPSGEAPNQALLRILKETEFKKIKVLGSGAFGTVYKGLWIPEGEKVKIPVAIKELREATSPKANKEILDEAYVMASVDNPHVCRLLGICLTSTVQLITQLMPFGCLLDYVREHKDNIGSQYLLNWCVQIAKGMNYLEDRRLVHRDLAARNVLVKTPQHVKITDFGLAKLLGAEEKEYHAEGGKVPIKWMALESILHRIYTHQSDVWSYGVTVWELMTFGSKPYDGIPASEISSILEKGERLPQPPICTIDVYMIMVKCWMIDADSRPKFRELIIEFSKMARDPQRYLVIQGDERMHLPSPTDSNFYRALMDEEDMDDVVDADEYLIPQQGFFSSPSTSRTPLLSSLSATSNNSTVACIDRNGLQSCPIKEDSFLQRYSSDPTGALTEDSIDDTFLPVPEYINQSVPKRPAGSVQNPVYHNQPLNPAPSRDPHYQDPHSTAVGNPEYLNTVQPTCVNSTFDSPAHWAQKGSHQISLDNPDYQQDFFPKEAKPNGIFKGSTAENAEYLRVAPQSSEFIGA

[8] = target: Follistatin-related protein 3 (Homo sapiens) (UniProt O95633); test: FSTL3 binders on small-molecule microarrays, primary screen, biochemical, small-molecule microarray, 635 nm fluorescence (AID 1105); conditions: FSTL3 binding, higher = more signal;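 note: score merges emission near 667 nm and signal to noise per printed spot across three slides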
Sequence of Follistatin-related protein 3 (Homo sapiens) (O95633 whole entry, looked up): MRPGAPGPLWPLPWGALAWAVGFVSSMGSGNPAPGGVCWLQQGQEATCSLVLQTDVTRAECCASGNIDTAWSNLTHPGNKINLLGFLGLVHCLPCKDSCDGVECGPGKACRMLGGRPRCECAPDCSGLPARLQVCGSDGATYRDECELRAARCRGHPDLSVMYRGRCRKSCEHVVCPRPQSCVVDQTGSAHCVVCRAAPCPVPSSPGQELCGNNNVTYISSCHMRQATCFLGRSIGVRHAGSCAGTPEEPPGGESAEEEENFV

[9] = target: Dickkopf-related protein 1 (Homo sapiens) (UniProt O94907); test: DKK1 binders on small-molecule microarrays, primary screen, biochemical, small-molecule microarray, 635 nm fluorescence scan (AID 1106); conditions: DKK1 binding, higher = more signal;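 note: score merges emission near 667 nm with signal to noise over three replicate slides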
Sequence of Dickkopf-related protein 1 (Homo sapiens) (O94907 whole entry, looked up): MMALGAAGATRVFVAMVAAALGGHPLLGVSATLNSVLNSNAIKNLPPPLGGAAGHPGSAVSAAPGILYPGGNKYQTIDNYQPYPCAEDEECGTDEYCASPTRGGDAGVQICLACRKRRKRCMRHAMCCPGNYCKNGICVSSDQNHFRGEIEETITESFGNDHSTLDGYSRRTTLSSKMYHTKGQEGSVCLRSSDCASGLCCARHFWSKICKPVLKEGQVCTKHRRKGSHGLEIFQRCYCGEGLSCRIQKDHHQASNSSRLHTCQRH

[10] = test system: Inhibin beta A chain (activin A); test: INHBA (activin A) binders on microarrays, primary screen, biochemical, small-molecule microarray, 635 nm fluorescence scan (AID 1107); conditions: small-molecule microarray binding, higher = more signal;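 note: mouse activin A protein probed at 4.33 µg/mL on printed slides; score merges bound-protein fluorescence near 667 nm with spot signal-to-noise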

Compound | composite z-score [1] | composite z-score [2] | composite z-score [3] | z-score [4] | composite z-score [5] | composite z-score [6] | composite z-score [7] | composite z-score [8] | composite z-score [9] | composite z-score [10]
COc1cc2c(cc1O)C(c1cccs1)N(Cc1sc3ccccc3c1Cl)CC2 (stereo not given) | 1.33 | 0.525 | 0.179 | -0.861 (inactive) | 1.46 | 1.36 | 0.495 | 1.41 | 0.726 | 0.816
COCCOC(=O)N1C(=O)[C@@]2(c3cc(C#CCC(C(=O)OC)C(=O)OC)ccc31)[C@H](c1ccc(OCCO)cc1)N1[C@H](c3ccccc3)[C@H](c3ccccc3)OC(=O)[C@H]1[C@@H]2C(=O)Nc1nc2ccccc2s1 | 1.02 | 0.0317 | -0.108 | 0.907 (inactive) | 0.84 | 1.06 | 0.292 | 1.08 | 0.279 | 0.495
COC(=O)c1c2oc(c1C(=O)OC)C(=O)N1CCC[C@H]1Cn1nncc1CN(Cc1ccccc1)C(=O)N[C@H](CO)CC2 | 0.614 | -0.304 | -0.0048 | 0.733 (inactive) | 0.627 | -0.103 | 0.327 | -0.0361 | -0.113 | 0.309
CC(C)CCC[C@@H](C)[C@H]1CC[C@@]2(C)C3=C(CC[C@]12C)[C@@]1(C)CC[C@H](OC(=O)c2ccccc2)C(C)(C)C1CC3 (stereo not given in full) | 0.238 | -0.279 | -0.501 | -1.54 (inactive) | 0.155 | 0.21 | 0.375 | 0.429 | 0.61 | -0.0754
C=C(CCCC)C(=O)CC[C@H](OC(=O)c1ccccc1-c1ccccc1C(=O)O)c1ccccc1OCCO | 0.855 | -0.475 | -0.336 | 2.02 (inactive) | 0.271 | -0.218 | -0.226 | -0.279 | 0.145 | 1.28
CO[C@H]1O[C@H](CO)[C@@H](OC(=O)c2ccc(Br)cc2)[C@@H]2OC(=O)[C@H](Cc3ccccc3)C/C=C/C[C@@H](Cc3ccccc3)C(=O)O[C@@H]12 | 1.14 | -0.407 | 0.0962 | -0.511 (inactive) | 0.583 | 0.186 | 0.287 | 0.435 | 0.214 | 1.24
CN(C)CCCCNC(=O)[C@H]1C[C@H]2C(=O)N[C@@H](CCCC[N+](C)(C)C)C(=O)N2[C@H]1c1ccc(O)cc1 | 1.26 | -0.209 | -0.328 | -1.48 (inactive) | -0.937 | -0.55 | -0.327 | -0.205 | 0.357 | 0.0643
O=C(NCC(O)CO)[C@@]1(CCS(=O)(=O)c2ccccc2)COC(c2ccc(OCCCO)cc2)=N1 (stereo not given in full) | 1.13 | 1.07 | 1.16 | 0.475 (inactive) | 0.655 | -0.454 | -0.375 | -0.199 | -0.522 | 0.877
C=CCC(OC(C)=O)[C@@H]1[C@@H](N(Cc2ccc(-c3cccc(C(F)(F)F)c3)o2)C(=O)Cc2ccc(OC)cc2)c2cc(OCCCO)ccc2N1C(=O)Cc1ccc2ccccc2c1 (stereo not given in full) | 0.946 | -0.178 | 0.406 | -1.16 (inactive) | -0.0775 | -0.953 | -0.749 | -0.475 | -0.274 | 0.613
COCCOC(=O)N1C(=O)[C@@]2(c3cc(C#CC4(O)CCCCCC4)ccc31)[C@H](c1ccc(OCCO)cc1)N1[C@H](c3ccccc3)[C@H](c3ccccc3)OC(=O)[C@H]1[C@@H]2C(=O)Nc1nc2ccccc2s1 | 1.41 | 0.722 | 0.208 | 0.268 (inactive) | 1.05 | 0.522 | 0.538 | 1.33 | 0.559 | 0.308
COc1ccc(C#Cc2ccc3c(c2)[C@]2(C(=O)N3)[C@H](C(=O)Nc3nc4ccccc4s3)[C@H]3C(=O)O[C@H](c4ccccc4)[C@H](c4ccccc4)N3[C@@H]2c2ccccc2OCCO)cc1 | 0.465 | 0.243 | -0.125 | 0.17 (inactive) | 0.463 | 0.933 | 0.19 | 0.821 | 0.47 | 0.648
CO[C@H]1O[C@H](CO)[C@@H](OC(=O)Nc2cccc(F)c2)[C@H](OC(=O)Nc2ccccc2-c2ccccc2)[C@H]1OC(=O)Nc1ccccc1-c1ccccc1 | 1.26 | 0.255 | 0.735 | 4.28 (inactive) | 1.46 | 1.33 | 0.321 | 1.3 | 0.585 | 0.664
COc1ccc(C(=O)Nc2cccc(CN3C(=O)[C@]4(O[C@H](CCn5cc([C@H](O)c6ccccc6)nn5)[C@@H]([Si](C)(C)c5ccc(OC)cc5)[C@@H]4C)c4ccccc43)c2)cc1 | 0.758 | 0.224 | 0.265 | -2.49 (inactive) | 0.26 | -0.266 | -0.339 | 0.31 | -0.132 | 1.41
COC(=O)C1=CC(CCCO)=CC(c2ccc(CN3CCCC3)cc2)N(Cc2cc3c(cc2Br)OCO3)C=C1C(=O)OC (stereo not given) | 1.16 | 1.12 | 0.986 | -0.967 (inactive) | 1.45 | 0.636 | 0.19 | 1.46 | 0.836 | 1.13
[N-]=[N+]=NCc1ccccc1C[C@]1(C(=O)N2CCOCC2)COC(c2ccc(OCCCO)cc2)=N1 | 0.947 | 1.05 | 1.05 | -0.363 (inactive) | 0.396 | 0.935 | -0.505 | 0.0724 | -0.921 | 0.983
COC(=O)C(CC#Cc1ccc2c(c1)[C@]1(C(=O)N2)[C@H](C(=O)Nc2nc3ccccc3s2)[C@H]2C(=O)O[C@H](c3ccccc3)[C@H](c3ccccc3)N2[C@@H]1c1ccc(OCCO)cc1)C(=O)OC | 0.912 | 0.277 | 0.575 | -1.25 (inactive) | 1.15 | 1.21 | 0.468 | 1.19 | 0.344 | 0.519
C=CCN1C(=O)[C@]2(O[C@H](CCO)[C@@H]([Si](C)(C)c3ccc(OC)cc3)[C@@H]2C)c2cc(N3C(=O)COc4ccccc43)ccc21 | 0.529 | -0.113 | 0.33 | -3.03 (inactive) | 0.74 | 0.195 | 0.0364 | 0.4 | -0.207 | 0.378
COc1ccc([Si](C)(C)[C@H]2[C@H](CC(=O)N3CCC[C@H]3CO)O[C@@]3(C(=O)N(Cc4ccc(N5CCC5=O)cc4)c4ccccc43)[C@@H]2C)cc1 | 1.49 | -0.248 | -0.567 | -0.805 (inactive) | 1.34 | 1.29 | 0.838 | 1.41 | 0.774 | -0.525
CCCCCN1CC=CC23O[C@@H]4C=CCOC(=O)[C@@H]4[C@H]2C(=O)N(CCO)[C@@H]3C1=O (stereo not given in full) | -0.0015 | -0.314 | 0.634 | 0.374 (inactive) | -0.318 | -0.527 | -1.17 | -1.3 | -1.25 | 0.393
COc1ccc(C(O)C2C=CC3C(=O)N(c4ccccc4)C(=O)C3N2Nc2ccccc2)cc1 (stereo not given) | 0.97 | -0.0903 | 0.637 | 1.68 (inactive) | 1.31 | 0.592 | 0.199 | 1.37 | -0.0198 | 1.04
CCCCCN1CC=CC23O[C@@H]4/C=C\CCC(C)OC(=O)C4[C@H]2C(=O)N(CCCCCCO)[C@@H]3C1=O (stereo not given in full) | 1.44 | -0.219 | 0.248 | -0.833 (inactive) | -0.381 | -0.459 | -0.434 | -0.303 | -0.397 | 1.13
O=C(O)[C@H]1C[C@H]2C(=O)N[C@@H](Cc3ccccc3)C(=O)N2[C@H]1c1cccc(OCCO)c1 | 0.348 | 0.507 | 0.198 | -0.129 (inactive) | 0.986 | 0.874 | 0.391 | 1.2 | 1.17 | 0.206
COc1ccc([Si](C)(C)[C@@H]2[C@@H](CC(=O)N3Cc4ccccc4C[C@H]3CO)O[C@]3(C(=O)N(Cc4ccc(N5CCC5=O)cc4)c4ccccc43)[C@H]2C)cc1 | 1.16 | -0.259 | -0.1 | -1.12 (inactive) | 0.46 | 0.852 | 0.744 | 1.06 | 0.644 | 0.331
Cc1ccc(C(C)CC(O)C2C=CC3C(=O)N(c4ccccc4)C(=O)C3N2Nc2ccc(C#N)cc2)o1 (stereo not given) | 0.966 | 0.846 | 0.539 | 3.02 (inactive) | 1.12 | 1.08 | 0.202 | 0.913 | -0.0435 | 0.607
C=C[C@@H](C)[C@H](O)c1ccc(OCCO)cc1 | -0.112 | -0.234 | 0.825 | -0.474 (inactive) | -1.57 | -1.25 | -2.14 | -1.71 | -1.5 | -1.57
CCOC(=O)C=Cc1cc(F)ccc1O | 0.188 | -0.137 | -0.31 | -1.37 (inactive) | 0.168 | -0.126 | 0.0683 | 0.0871 | -0.258 | 0.835
O=C1O[C@H](c2ccccc2)[C@H](c2ccccc2)N2[C@H]1[C@@H](C(=O)O)[C@]1(C(=O)Nc3ccc(C#CC4(O)CCCCCC4)cc31)[C@H]2c1ccc(O)cc1 | 0.502 | -0.2 | 0.14 | -0.574 (inactive) | 0.0884 | -0.103 | 0.161 | -0.544 | -0.297 | 0.138
O=C1C2C=CC(C(O)c3ccc4c(c3)OCO4)N(Nc3ccccc3)C2C(=O)N1c1ccccc1 (stereo not given) | 1.41 | 0.45 | 1.09 | 0.243 (inactive) | 0.781 | -0.157 | -0.0637 | 0.71 | -0.541 | 0.477
O=C1NC(=O)C2C1C=CC(C(O)c1ccccn1)N2Nc1ccc(Cl)cc1Cl (stereo not given) | 0.827 | 0.315 | 0.717 | 1.54 (inactive) | 0.0551 | -0.0767 | 0.107 | -0.196 | -0.35 | 0.386
